Measurements: PubChem BioAssay (NCATS)
Results filed as inconclusive are left out. The source made the active and inactive calls. Unless noted, calls follow the shape of the dose curve; as a rule, active = well fitted curve in the direction sought with a large enough effect; inconclusive = small, poorly fitted or top-dose-only effect, or another doubt; inactive = no such curve, though single readings can be large; an effect the other way counts as inactive or inconclusive. Residues, ends and D or L forms follow the SMILES beside them. *: point of attachment. Cbz = O=C(OCc1ccccc1)*

Columns and labels:
[1] = qHTS profiling of the MIPE4 collection as inhibitors of Plasmodium falciparum (3D7) proliferation (AID 743344; call rule not given here;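 also: scaled between DMSO vehicle wells and 0.29 µM artemisinin as full inhibition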); settings: P. falciparum 3D7 in erythrocytes, SYBR Green DNA fluorescence, 72 h; at 28.5 µM unless noted
Summary of the method: (§1)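 Erythrocytes infected with P. falciparum (0.3% parasitemia, 2.5% hematocrit) incubated with compounds 72 h at 37 C, 5% CO2. Lysis with saponin/Triton buffer containing SYBR Green I, overnight at room temperature in the dark; DNA fluorescence (485/535 nm) normalised to 0.29 uM artemisinin and DMSO.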

[2] = qHTS profiling of the MIPE4 collection as inhibitors of Plasmodium falciparum (DD2) proliferation (AID 743345; call rule not given here); settings: P. falciparum Dd2 in erythrocytes, SYBR Green DNA, 72 h; at 28.5 µM unless noted
Summary of the method: as §1

[3] = qHTS profiling of the MIPE4 collection as inhibitors of Plasmodium falciparum (DD2) proliferation (Rep 2) (AID 743346; call rule not given here); settings: P. falciparum Dd2 in erythrocytes, SYBR Green DNA, 72 h; at 28.5 µM unless noted
Summary of the method: as §1

[4] = qHTS profiling of the MIPE4 collection as inhibitors of Plasmodium falciparum (HB3) proliferation (AID 743347; call rule not given here;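 also: plate controls were DMSO vehicle wells for no effect and artemisinin wells for full effect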); settings: P. falciparum HB3 in erythrocytes, SYBR Green DNA, 72 h; at 28.5 µM unless noted
Summary of the method: as §1

[5] = High-throughput drug toxicity screening in the BPDCN cell line Gen2.2 (AID 1224824; call rule not given here;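 also: cells exposed to compounds for 48 h before reading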); settings: Gen2.2 BPDCN cells; at 45.8 µM (top of the series) unless noted
Summary of the method: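 Gen2.2, 500 cells/well, phenol red-free RPMI/10% FBS/Pen-Strep; 48 h cpd, 37 °C/5% CO2; CTG lum, 15 min RT. Norm: DMSO = 100%, bortezomib 9.2 uM final = 0%.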

[6] = High-throughput drug toxicity screening in the BPDCN cell line Cal-1 (AID 1224825; call rule not given here); settings: Cal-1 BPDCN cell viability, qHTS; at 45.8 µM (top of the series) unless noted
Summary of the method: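 Exponentially growing Cal-1 cells, 500 per well in phenol red-free RPMI with 10% FBS, were exposed to compounds for 48 h at 37 °C, 5% CO2. Viability was read by CellTiter-Glo luminescence and normalised to DMSO (100%) and 9.2 uM bortezomib (0%).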

[7] = qHTS assay for measurement of the activity of small molecule inhibitors on Zika virus induced Caspase-3 activity in human iPSC derived neural progenitor cells (hNPCs) (AID 1224857); also: nearly all actives have a fitted effect of over 65% in size; also: potency is read from the fitted curve at half-maximal effect
Summary of the method: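 Percent inhibition of virus-induced caspase-3/7 luminescence (Caspase-Glo), scaled between uninfected cells and Zika-infected cells. hNPCs received compound 1 hr before ZIKV at 2 FFU/cell, with 6 hours infection at 37 C.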

[8] = qHTS assay for measurement of the activity of small molecule inhibitors on Zika virus induced Caspase-3 activity in human astrocytoma cells (AID 1224859); also: potency is read from the fitted curve at half-maximal effect
Summary of the method: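 Luminescent caspase-3/7 read-out (30 min reagent, room temperature) in human SNB-19 cells infected 6 h with ZIKV (2 FFU/cell) after 1 h compound pre-incubation; Data were normalised to uninfected and infected wells.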

[9] = qHTS Screen of the MIPE 4.0 Collection Against Ewings Sarcoma (RDES) (AID 1259252); also: nearly all actives have a fitted effect of over 35% in size; also: potency is read from the fitted curve at half-maximal effect
Summary of the method: (§2)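 Here, cells in 5% FBS RPMI were exposed for two days (48 h) to compound dilutions added four hours after plating. ATP-based CellTiter-Glo luminescence measured viability, normalized to vehicle and no-cell blanks.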

[10] = qHTS Screen of the MIPE 4.0 Collection Against Ewings Sarcoma (EW8) (AID 1259255); also: nearly all actives have a fitted effect of over 35% in size; also: potency is read from the fitted curve at half-maximal effect;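 as to viability: 100% = DMSO-treated cells and 0% = medium-only wells without cells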
Summary of the method: as §2

[11] = qHTS Screen of the MIPE 4.0 Collection Against Ewings Sarcoma (TC32) (AID 1259256); also: nearly all actives have a fitted effect of over 45% in size; also: potency is read from the fitted curve at half-maximal effect
Summary of the method: as §2

[12] = qHTS Screen of the MIPE 4.0 Collection Against Ewings Sarcoma (TC71) (AID 1259253); also: nearly all actives have a fitted effect of over 40% in size; also: potency is read from the fitted curve at half-maximal effect
Summary of the method: as §2

[13] = qHTS profiling for inhibitors of Plasmodium falciparum (3D7) proliferation (AID 743322);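 also: infected erythrocytes exposed to compound for 72 h before lysis; 100% = DMSO vehicle wells and 0% = 0.29 µM artemisinin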; settings: P. falciparum 3D7 proliferation; at 28.7 µM (top of the series)
Summary of the method: as §1

[14] = qHTS profiling for inhibitors of Plasmodium falciparum (DD2) proliferation (AID 743323; call rule not given here); settings: lower = more inhibition; at 28.7 µM (top of the series)
Summary of the method: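 1536-well qHTS; infected RBCs 0.3% parasitemia/2.5% Hct final; cpd 72 h 37 C 5% CO2; lysis buffer + SYBR Green I, o/n RT dark; FI 485/535; norm. to 0.29 uM artemisinin and DMSO, plate-stack corrected.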

[15] = qHTS profiling for inhibitors of Plasmodium falciparum (HB3) proliferation (AID 743324); settings: Plasmodium falciparum HB3 blood-stage proliferation; at 28.7 µM (top of the series);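 also: 100% = DMSO vehicle wells and 0% = artemisinin-treated control wells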
Summary of the method: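 P. falciparum HB3 grown in erythrocytes (0.3% parasitemia, 2.5% hematocrit final) with compound for 72 h at 37 C, 5% CO2. Parasite DNA detected by SYBR Green after saponin/triton lysis overnight; normalized to 0.29 uM artemisinin and DMSO.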

[16] = qHTS assay for cell viability of HEK293 cells (AID 743288); settings: ATP luminescence (CellTiter-Glo), 18 h, stronger effect = lower value; also: % is scaled to controls: 0 for no effect and ±100 for the full control effect; nearly all actives have a fitted effect of over 50% in size
Summary of the method: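 The Tox21 protocol used parental HEK293 cells treated for 18 h at 37 C with compounds delivered by pintool; ATP-coupled luminescence after 30 min at room temperature gave viability.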

[17] = qHTS assay for cell viability of the p53RE-bla HCT-116 cell line (AID 743292); also: % is scaled to controls: 0 for no effect and ±100 for the full control effect; nearly all actives have a fitted effect of over 55% in size
Summary of the method: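 HCT-116 p53RE-bla cells seeded 4,000/well; 5 h at 37 C; compound (DMSO) added; 16 h at 37 C; CellTiter-Glo added, 30 min RT; luminescence read.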

| SMILES | parasite growth, % of DMSO control [1] | parasite growth remaining, % of DMSO control (lower = more inhibition) [2] [%] | parasite growth, % of control (lower = inhibition) [3] | growth, % of control [4] | cell viability, % of control (lower = more cytotoxic) [5] | viability (% of control) [6] | Potency [7] | Potency [8] | Potency [9] | Potency [10] | Potency [11] | Potency [12] | remaining parasite growth % (stronger effect = lower value) [13] [%] | activity, percent of control [14] [%] | remaining proliferation (% of control), lower = more inhibition [15] [%] | max response [16] | outcome [17] |
| --- | --- | --- | --- | --- | --- | --- | --- | --- | --- | --- | --- | --- | --- | --- | --- | --- | --- |
| CCC[C@H]1C[C@H](C(=O)N[C@@H]([C@@H]2O[C@@H](SC)[C@@H](O)[C@@H](O)[C@@H]2O)[C@H](C)Cl)N(C)C1 | 30.4% | 36 | 24.6% | 25.3% | 155% | 128% | inactive | inactive | inactive | inactive | inactive |  |  |  |  |  |  |
| C[C@@H]1CC[C@@]2(OC1)OC1CC3C4CC=C5CC(O)CCC5(C)C4CCC3(C)C1[C@@H]2C (some centres undefined) | 94.4% | 97.8 | 64.4% | 99.7% | 128% | 115% | inactive | inactive | inactive | inactive | inactive |  |  |  |  |  |  |
| O=C(Nc1cc2cc[nH]c2cn1)c1ccccc1 | 76.5% | 88 | 39.2% | 75.4% | 13.5% | 8.25% | 4.69 µM (active) | 5.26 µM (active) | 13.2 µM (active) | 14.8 µM (active) | 13.2 µM (active) |  |  |  |  |  |  |
| CC(C)[C@H](CO)Nc1nc(Nc2cccc(Cl)c2)c2ncn(C(C)C)c2n1 | 8.7% | 21.1 | 17.2% | 5.25% | 2.15% | 1.87% | inactive | inactive | 5.9 µM (active) | 16.6 µM (active) | 10.5 µM (active) |  |  |  |  |  |  |
| CCCCCCCCCCCCCCCC(=O)OC[C@@H](NC(=O)C(Cl)Cl)[C@H](O)c1ccc([N+](=O)[O-])cc1 | 101% | 95.4 | 135% | 112% | 132% | 117% | inactive | inactive | inactive | inactive | inactive |  |  |  |  |  |  |
| CN1[C@H]2CC(OC(=O)[C@@H](CO)c3ccccc3)C[C@H]1[C@H]1O[C@H]12 (some centres undefined) |  |  |  | 107% | 189% [at 23.2 µM] | 107% [at 23.2 µM] | inactive | inactive | inactive | inactive | inactive | inactive |  |  |  |  |  |
| CCCCOc1ccc(C(=O)Nc2ccc(F)cc2F)cc1 | 108% |  | 174% | 94.1% | 152% | 105% | inactive | inactive | inactive | inactive | inactive |  |  |  |  |  |  |
| CC(C)(O)Cn1c(NC(=O)c2ccc(-c3cn[nH]c3)s2)nc2cc(CN3CCOCC3)ccc21 | 6.03% | 7.56 | 9.94% | 6.36% | 7.04% | 3.65% | inactive |  | 1.66 µM (active) | 2.96 µM (active) | 3.32 µM (active) | 1.66 µM (active) |  |  |  |  |  |
| COc1cc2c(cc1OC)[C@@H]1C(=O)c3ccc4c(c3O[C@@H]1CO2)C=CC(C)(C)O4 | 45.9% |  | 39.7% | 47.7% | 7.01% | 3.79% | inactive | inactive | 23.5 µM (active) | 33.2 µM (active) | 0.0662 µM (active) |  | 39.1 | 44.5 | 17.6 |  |  |
| COc1ccc(S(=O)(=O)Nc2cccnc2Nc2ccc(O)cc2)cc1 | 64.8% | 94 | 85.5% | 51.4% | 4.34% | 8.72% | inactive | inactive | 0.0833 µM (active) | 0.0935 µM (active) | inactive |  |  |  |  |  |  |
| Nc1ccn(C[C@@H](CO)OCP(=O)(O)O)c(=O)n1 |  |  |  |  | 138% [at 23.2 µM] | 98.1% [at 23.2 µM] | inactive | inactive | inactive | inactive | inactive |  |  |  |  |  |  |
| Cc1cc(O)c2c(c1)C(=O)c1cccc(O)c1C2=O | 91.5% | 85.9 | 121% | 110% | 99.4% | 94.6% | inactive | inactive | inactive | inactive | inactive |  |  |  |  | -7.7% (inactive) | inactive |
| Cc1ccc(O)c(C(CCN(C(C)C)C(C)C)c2ccccc2)c1 (centres undefined) | 11.8% |  | 10.4% |  | 239% | 103% | inactive | inactive | inactive | inactive | inactive |  |  |  |  |  |  |
| CC(C)C[C@@H](C=O)NC(=O)[C@H](CC(C)C)NC(=O)[C@H](CC(C)C)NC(=O)OCc1ccccc1 (Cbz-Leu-Leu-Leu-aldehyde) | 4.63% | 6.51 | 8.46% | 6.33% | 5.4% | 4.19% | inactive | inactive | 0.469 µM (active) | 0.332 µM (active) | 0.372 µM (active) |  |  |  |  |  |  |
| COc1cc(C(C)C)c(Oc2cnc(NC(CO)CO)nc2N)cc1I |  | 86.9 | 60.9% | 97.9% | 294% | 1.88% | inactive | inactive | 0.935 µM (active) | 7.43 µM (active) | 1.48 µM (active) |  |  |  |  |  |  |
| CCN(CC)CCNC(=O)c1c(C)[nH]c(C=C2C(=O)Nc3ccc(F)cc32)c1C | 4.82% [at 57.5 µM] |  | 16% [at 57.5 µM] | 5.65% [at 57.5 µM] | 7.6% [at 92.2 µM] | 4.58% [at 92.2 µM] | inactive | inactive | 9.59 µM (active) | 4.29 µM (active) | 10.8 µM (active) |  |  |  |  |  |  |
